What all share (test): NCI-60 one-dose screen, 48 h (100 = growth as untreated, 0 = no growth, -100 = all killed)
Common to all, as to details: 10 µM unless noted

In test [1] the test system is HCT-15 colon.
In test [2] the test system is HT29 colon.
Test [3] relates to SNB-75 CNS.
The subject of test [4] is SNB-19 CNS.
Test [5] has as its system U251 CNS.
Test [6] concerns PC-3 prostate.
Test [7] concerns SK-MEL-5 melanoma.
Test [8] has as its system UACC-62 melanoma.
The test system of test [9] is LOX IMVI melanoma.
In test [10] the test system is SK-MEL-28 melanoma.
Test [11] has as its system EKVX NSCLC.
Test [12] has as its system SN12C renal.
In test [13] the test system is UO-31 renal.
Test [14] concerns TK-10 renal.
The subject of test [15] is ACHN renal.
Test [16] relates to CAKI-1 renal.
Test [17] relates to CCRF-CEM leukemia.
For test [18], the system named is MOLT-4 leukemia.
The subject of test [19] is A498 renal.
The test system of test [20] is SK-MEL-2 melanoma.

Compounds without any hit were thinned out: in the full panel of roughly 83,000, 20% have a hit.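 Values shown are percent growth following 48 h exposure of cells in 96-well plates to a single concentration of compound; below 10 was considered active.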 Unmarked numbers belong to inactive results. The source made the active and inactive calls.

As to `COc1cc(/C=C\c2cc(OC)c(OC)c(OC)c2)cc(NC(=O)/C=C/c2cc(OC)c(OC)c(OC)c2)c1OC`, the growth was 34.6% in test [1]; 32% in test [2]; 51.8% in test [3]; 72% in test [4]; 71% in test [5]; 29.3% in test [6]. Besides, the growth in [7] is -45.3% (active); in [8], 29.7%; in test [9] it was 35.5%; in test [10] it was 47.6%; in test [11], 47.6%; in test [12], 66.9%. Besides, the growth in [13] is 24.9%; in [14], 71.3%; in test [15] it was 52.7%; in test [16], 22.7%; in test [17], 25.8%; in test [18] it was 30.9%.

Turning to `Cc1ccc(C(=O)/C(=C\c2ccc([N+](=O)[O-])cc2)S(=O)Cc2ccc(Cl)cc2)cc1` (centres undefined), the growth in test [1] was 10.8%; in test [2] it was -51.1% (active); in [3], 75.5%; in test [4], 46.8%; in test [5] it was 9.49% (active); in test [6], 6.38% (active). For the same molecule, the growth in [7] was 78.5%; in test [8], 5.87% (active); in [9], -26.5% (active); in [10] it was 46.6%; in [11], 82.4%; in [12], -15.6% (active). The growth in test [13] is 3.42% (active); in test [14] it was 50.3%; in [16], 59.7%; in [19] it was 77.6%; in [17], 4.88% (active); in [18], 7.82% (active).

For `COc1cc2nc(-c3ccc(Cl)cc3)cc(OCCCN3CCCC3)c2cc1OC`, the growth was 20.4% in test [1]; 23.8% in test [2]; 8.25% (active) in test [3]; 67.9% in test [4]; 54.4% in test [5]; 41.9% in test [6]. The growth in test [7] is -8.4% (active); in test [8], -66.1% (active); in test [9], -32.7% (active); in test [10], 63.7%; in [11], 65.8%; in [12] it was 37.9%. The growth in test [13] is 42.3%; in [14], 101%; in [15] it was 35.5%; in test [16], 3.85% (active); in test [17], 44.6%; in test [18] it was 40.4%.

With `COc1ccc(C(=O)C2C(C#N)C(C#N)C3c4ccccc4C=CN23)cc1` (centres undefined), the growth in test [1] is 94.5%; in [2] it was 84.4%; in [3], 74.8%; in [4], 85.4%; in test [5], 93.6%; in [6], 84.7%. Moreover, the growth in test [7] is 84.2%; in test [9], 87.8%; in [10], 98.9%; in [20], 88.5%; in [11], 84.2%; in test [12], 80.9%. Further, the growth in test [13] was 60.7%; in test [14] it was 131%; in test [15], 91.3%; in test [16], 72.4%; in [19], 80.9%; in test [17] it was 82.5%. For the same molecule, in [18], the growth is 95.6%.

`COc1cccc(-c2ccc3c(c2)NC(=O)/C3=C\c2ccc[nH]2)c1`: the growth is 20.7% in [1]; 23.6% in [2]; 44% in test [3]; 81.6% in [4]; 83.5% in test [5]; 70.1% in [6]. The growth in [7] is 11%; in [9], 50.5%; in [10], 70.7%; in test [20] it was 52.7%; in test [11] it was 26.1%; in [12], 69.2%. In addition, the growth in test [13] was 52.7%; in test [14], 27.1%; in test [15], 40.2%; in test [16], 28.3%; in test [17], 19%; in test [18], 34.4%.

In the case of `CC(=O)N1N=C(c2ccc(-n3ccc(C(F)(F)F)n3)c(F)c2)CC1c1ccc[nH]1` (centres undefined), the growth was 98.8% in [1]; 102% in test [2]; 103% in test [3]; 100% in test [4]; 99.3% in test [5]; 96.7% in [6]. Moreover, the growth was 97.7% in [7]; 90.7% in [8]; 98.1% in [9]; 105% in test [10]; 102% in [11]; 102% in test [12]. Also, the growth in test [13] is 92.7%; in [14], 108%; in [15], 109%; in test [16], 95.4%; in [17], 93.7%; in test [18], 85.6%.

With `O=C(/C=C/c1ccc[nH]1)c1ccc(-n2ccc(C(F)(F)F)n2)c(F)c1`, the growth in [1] was 85%; in test [2], 92.5%; in [3], 75.6%; in test [4] it was 101%; in test [5], 88.7%; in test [6], 48.1%. Further, the growth is 97.6% in test [7]; 97.7% in test [9]; 100% in test [10]; 108% in [20]; 80.2% in test [11]; 92.1% in test [12]. Also, the growth was 46.9% in test [13]; 104% in test [14]; 103% in test [15]; 93% in [16]; 59.7% in test [17]; 84% in test [18].

Take `COc1cc(C(=O)Nc2cc3c(cc2Oc2cc(C)cc(C)c2)C(=O)N(C)[C@@H](CC(=O)N(C)O)C(=O)N3)c(Br)c(OC)c1OC`: the growth was -16.2% (active) in test [1]; -14.5% (active) in test [2]; -48.1% (active) in [3]; -21.9% (active) in test [4]; -0.595% (active) in [5]; -14.5% (active) in test [6]. Also, the growth in test [7] was -71.7% (active); in [8], -69% (active); in test [9], -41.5% (active); in test [10], -49.1% (active); in [11], -18.8% (active); in [12], -27.7% (active). Further, the growth in test [14] was -12.2% (active); in test [15] it was -30% (active); in [16], -5.8% (active); in test [19], -56.7% (active); in test [17], 2.91% (active).

`Cn1c2ccccc2c2c3c(c4c5ccccc5n(C)c4c21)C(=O)OC3`: the growth in test [1] was 96.7%; in test [2], 105%; in [3] it was 68.1%; in [4] it was 92.7%; in test [5] it was 104%; in [6], 90.6%. Further, the growth is 93.5% in test [7]; 88.6% in test [8]; 88.2% in [9]; 120% in test [10]; 88.1% in [11]; 92.3% in test [12]. Besides, the growth in [13] is 61%; in test [14], 135%; in [15], 87.3%; in test [16] it was 82.6%; in test [17], 98.4%; in [18], 89.7%.

For `C=C1C(=O)O[C@H]2[C@H]1CC/C(CNC(=O)c1cccc3ccccc13)=C\CC[C@@]1(C)O[C@@H]21`, the growth in test [1] is 10.2%; in test [2], 8.85% (active); in [3], 82.6%; in test [4], 66.4%; in [5], 59%; in test [6], 53.7%. In addition, the growth in test [7] is 60.1%; in test [9] it was 24.3%; in test [10] it was 41.2%; in [20] it was 70.7%; in [11] it was 65.9%; in [12] it was 25%. Besides, the growth is 37.9% in [13]; 34.8% in test [14]; 11.6% in test [15]; 40% in [16]; 81.8% in test [19]; 1.76% (active) in [17]. For the same molecule, the growth in [18] was 4.8% (active).

For `CN(C)c1ccc(C2C(C#N)=C(/N=C/c3ccccc3)Oc3c2ccc2ccccc32)cc1` (centres undefined), the growth is 48% in [1]; 69.9% in test [2]; -0.718% (active) in test [3]; 74.2% in [4]; 74.8% in test [5]; 50.7% in test [6]. Further, the growth in test [7] was 71.5%; in [9], 54.6%; in [10] it was 80.1%; in test [20], 70.8%; in test [11], 73.4%; in [12], 78%. Also, the growth is 50.6% in test [13]; 144% in test [14]; 71.6% in test [15]; 20.7% in test [16]; 66.7% in [17]; 67.7% in test [18].

Consider `COc1c(Cl)c2c(c(OC)c1OC)-c1ccc(SC)c(=O)cc1[C@@H](NC(=O)OCC(F)(F)F)CC2`, for which the growth in [1] was 9.54% (active); in test [2] it was 13.5%; in test [3] it was 37.4%; in test [4] it was 29.4%; in test [5], 20.6%; in test [6], 24.7%. The growth was -7.65% (active) in test [7]; 15.1% in [9]; 63% in [10]; 46.3% in test [20]; 40% in test [11]; 24.2% in test [12]. Further, the growth in test [13] was 28.6%; in test [14], 44.5%; in test [15] it was 25.8%; in [16], 15.6%; in [17], 4.8% (active); in test [18], 3.85% (active).

In the case of `COc1cc2c(=O)n(CCCN(C)C)c3c4cc5c(cc4ccc3c2cc1OC)OCO5`, the growth was 52.1% in [1]; 30.5% in test [2]; 90.2% in test [3]; 52.6% in test [4]; 55.8% in [5]; 50.8% in [6]. The growth in test [7] was 71%; in test [9], 36.3%; in test [10], 87.2%; in test [20] it was 89%; in test [11], 85%; in [12], 50.4%. Besides, the growth in [13] is 41.9%; in test [14] it was 84.5%; in test [15], 36.8%; in test [16], 62%; in test [17] it was 13.8%; in test [18], -9.29% (active).

On to `O=C(Nc1ccccc1C(=O)N/N=C(\c1ccccc1)c1ccccn1)c1ccc(F)cc1`, for which the growth in [1] was 32.5%; in [2], 25.2%; in test [3] it was 16.2%; in test [4] it was 25.5%; in test [5] it was 17.8%; in test [6] it was 36.5%. Further, the growth in test [7] is -7.66% (active); in [8] it was 1.28% (active); in [9] it was 8.38% (active); in test [10], 33.7%; in test [11] it was 16.8%; in [12], 26.6%. Moreover, the growth is 1.98% (active) in test [13]; 49.1% in test [14]; 14.1% in test [15]; 5.29% (active) in test [16]; 4.15% (active) in test [17]; 12.8% in test [18].

Consider `C=C1C(=O)O[C@H]2[C@H]1CC/C(CNS(=O)(=O)c1cccc3ccccc13)=C\CC[C@@]1(C)O[C@@H]21`, for which the growth was -25% (active) in test [1]; -3.2% (active) in test [2]; 66.5% in [3]; 67.2% in test [4]; 53.1% in [5]; 45.7% in test [6]. Besides, the growth in test [7] was 41.4%; in [8] it was 29%; in [9], 14.3%; in [10], 2.74% (active); in test [11] it was 59.4%; in test [12], 11.9%. Further, the growth was 21.9% in test [13]; 3.67% (active) in test [15]; 34.5% in test [16]; 70.9% in test [19]; 1.32% (active) in [17]; 6.51% (active) in test [18].

As to `COC(=O)C(OC(C)=O)C(OC(C)=O)c1ccc(OC)c(OC)c1` (centres undefined), the growth in test [1] was 97.8%; in [2], 97.2%; in test [3], 96.4%; in test [4], 103%; in test [5], 97.5%; in test [6], 81.5%. Further, the growth in [7] was 97.7%; in test [8], 100%; in test [9], 90%; in [10] it was 102%; in [11], 107%; in test [12], 101%. Also, the growth in test [13] was 106%; in test [14] it was 115%; in [15], 104%; in [16], 101%; in [17] it was 94.9%; in test [18] it was 85.5%.

Source of the values: PubChem BioAssay (NCI).
